Compound activity: PubChem, National Center for Advancing Translational Sciences (NCATS)
HP1b binding inh: inhibitors of HP1-beta chromodomain binding to methylated histone tails. AID 540317. Potency, µM (titrated, usually from 114 µM), inactives show at the top dose activity change, negative = inhibition, hits mostly inhibitors. 390,000 tested, 0.56% active. AlphaScreen HP1-beta / biotin-H3K9me3 peptide binding; note: nearly all actives have a fitted effect of over 70% in size
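HP1-beta protein (50 nM final) preincubated 30 min at room temperature with biotinylated H3(1-18)K9me3 peptide (50 nM) in PBS pH 7.4, 0.01% Tween-20, then compound added for 30 min. AlphaScreen streptavidin donor/nickel chelate acceptor beads (10 ug/mL final), 30 min dark, luminescence read.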
G9a inh: blocks human histone lysine methyltransferase G9a; Potency, µM (highest dose often 102 µM), without a hit: at the top dose activity, negative = inhibition, usual class: inhibitors; 350,000 tested, 8.8% active; G9a H3K9 monomethylation, AlphaScreen, 2 h; note: % is set by controls: 0 for no effect and ±100 for the full control effect; nearly all actives have a fitted effect of over 75% in size
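G9a (20 nM) was preincubated 15 min with compound, then reacted 2 h at room temperature with 500 nM biotin-H3K9 peptide and 20 µM SAM. Monomethyl-H3K9 detected by AlphaScreen using anti-H3K9me1 antibody.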
PLK1 PBD inh: PLK1 (human) polo-box domain binding inhibition; P53350; Plk1 PBD binding of FITC phosphopeptide, fluorescence polarization; Potency, µM, inactives show max response, negative = inhibition, most hits filed as inhibitors; 360,000 tested, 2.8% active; AID 720504; note: series mostly up to about 57 µM; % is set by controls: 0 for no effect and ±100 for the full control effect; nearly all actives have a fitted effect of over 65% in size
Sfp PPTase inh: Sfp phosphopantetheinyl transferase inhibition. Q9F4F7. Biochemical Sfp PPTase activity, qHTS. Potency, µM, inactives show largest response in the series, negative = inhibition, usual class: inhibitors. 310,000 tested, 3.5% active. AID 1490;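 note: the enzyme is Sfp with the accession as filed and its product quenches rhodamine fluorescence; 0% = enzyme reaction without inhibitor and -100% = no enzyme wells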
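With Hepes-Na pH 7.6 buffer containing 10 mM MgCl2, Sfp (15 nM) modified BHQ-2-YbbR (12.5 uM) using rhodamine-CoA (5 uM). Two reads 30 minutes apart at 525/598 nm yielded each well's rate.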
JMJD2A Tudor inh: JMJD2A Tudor domain (human) inhibition. Potency, µM (highest dose often 114 µM), without a hit: at the top dose activity change, negative = inhibition, most hits filed as inhibitors. AlphaScreen JMJD2A-Tudor / H3K4me3 peptide binding. 390,000 tested, 4.4% active; note: % is set by controls: 0 for no effect and ±100 for the full control effect; nearly all actives have a fitted effect of over 50% in size
BAZ2B inh: inhibitors of human BAZ2B bromodomain. Q9UIF8. 360,000 tested, 4.4% active. Potency, µM (highest dose often 114 µM), without a hit: at the top dose activity change, negative = inhibition, actives largely listed as inhibitors. AlphaScreen BAZ2B-H3K14Ac peptide displacement; note: % is set by controls: 0 for no effect and ±100 for the full control effect; nearly all actives have a fitted effect of over 60% in size
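Protein-peptide AlphaScreen: BAZ2B 50 nM, b-H3K14Ac 50 nM, 1x PBS pH 7.4 + 0.01% Tween-20. Preincubation 30 min RT; cpd 30 min RT (top 110 uM); beads 20 min RT, light-protected.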
TbPYK inh: Trypanosoma brucei pyruvate kinase inhibition, cherry-pick confirmation. shares compounds with PLK1 PBD inh. Potency, µM (doses to about 76.9 µM), for inactives: at the top dose activity change, negative = inhibition, usual class: inhibitors. 890 tested, 67% active. recombinant TbPYK, Kinase-Glo ATP luminescence. AID 720569; note: % is set by controls: 0 for no effect and ±100 for the full control effect; nearly all actives have a fitted effect of over 70% in size
TbPYK orthogonal: inhibits T. brucei pyruvate kinase in orthogonal ADP-Glo assay. shares compounds with PLK1 PBD inh. recombinant TbPYK, ADP-Glo luminescence, 60 min. Potency, µM (series often up to 76.9 µM), for the others: at the highest dose activity change, negative = inhibition, hits mostly inhibitors. 890 tested, 62% active. AID 720584; note: % is set by controls: 0 for no effect and ±100 for the full control effect; nearly all actives have a fitted effect of over 75% in size
Starred values were filed as active, the others as inactive; ? = inconclusive; nt = no result shown; [ ] = remark or other dose. A selection: hits, their analogues and other compounds. The true share with any hit is near 12%. Calls come from the whole dose curve; as a rule, active = well fitted curve in the direction sought with a large enough effect; inconclusive = small, poorly fitted or top-dose-only effect, or another doubt; inactive = no such curve, though single readings can be large; an effect the other way counts as inactive or inconclusive. Potency is the fitted concentration of half-maximal effect.

SMILES	HP1b binding inh	G9a inh	PLK1 PBD inh	Sfp PPTase inh	JMJD2A Tudor inh	BAZ2B inh	TbPYK inh	TbPYK orthogonal
CC1=NN(c2ccccc2)C(=O)C1/C=C1\C(=O)NC(=O)N(c2cc(C)cc(C)c2)C1=O (stereo not given)	-21.0%	?	-9.1%	-18.0%	-29.6%	?	nt	nt
COc1cc(/C=C2\C(=O)NC(=O)N(c3ccccc3)C2=O)cc(OC)c1OC	17.7%	?	13.4µM*	?	-24.7%	-36.7%	?	?
COC(=O)COc1ccc(/C=C2\C(=O)NC(=S)N(c3ccc(C)cc3)C2=O)cc1OC	16.8%	11.2µM*	8.44µM*	39.8µM*	?	-30.5%	?	?
O=C(Cc1ccccc1)N1CCN(Cc2c[nH]c3ccccc23)CC1	33.8%	-12.3%	-4.9%	-0.2%	-11.2%	1.2%	nt	nt
O=C(COc1ccccc1Cl)N1CCN(CCc2ccncc2)CC1	57.5%	-7.3%[59 µM]	nt	nt	-11.3%	?	nt	nt
N#CC1c2ccccc2-n2nncc2CN1Cc1cc(Cl)cc(Cl)c1 (stereo not given)	46.2%	nt	?	nt	-18.1%	nt	nt	nt
CN1C(=O)N(C)C(=O)C2(Sc3ccccc3C2=O)C1=O	8.1%	?	5.32µM*	?	?	-34.2%	5.01µM*	?
C[N+]1(C)CCO[C@](O)(c2ccc(-c3ccc([C@]4(O)C[N+](C)(C)CCO4)cc3)cc2)C1	nt	13.3%[21.5 µM]	nt	13.8%	nt	nt	nt	nt
C[C@H](CO)N1C[C@H](C)[C@@H](CN(C)C(=O)Nc2ccccc2)Oc2c(NS(=O)(=O)c3ccc(F)cc3)cccc2C1=O	48.4%	nt	-14.6%	nt	-5.7%	nt	nt	nt
Cn1cccc1/C=C1/C(=O)NC(=S)N(Cc2ccc(F)cc2)C1=O	35.5µM*	10µM*	0.67µM*	?	44.7µM*	25.1µM*	3.55µM*	?
COC1CC(C)C(OC)c2cc(O)cc(c2O)NC(=O)C(C)=CC=CC(C)C(OC(N)=O)C(C)=CC(C)C1OC (stereo not given)	70.8µM*	nt	18.9µM*	nt	89.1µM*	nt	?	12.6µM*
COc1cc(/C=C2/C(=O)NC(=O)N(c3ccc(C)cc3)C2=O)cc(OC)c1OC	-7.5%	-4.5%[12.7 µM]	11.9µM*	50.1µM*	-13.5%	-4.2%	?	?
O=C1NC(=O)C(=Cc2ccc(-c3ccccc3[N+](=O)[O-])o2)C(=O)N1	-1.1%	nt	1.34µM*	22.4µM*	?	?	?	?
COC(=O)C1=C(C(=O)OC)C2OC1c1cc3ccccc3cc12	1.2%	nt	2.99µM*	nt	89.1µM*	nt	10µM*	12.6µM*
O=C1NC(=O)C(=Cc2ccc(-c3cc(Cl)ccc3[N+](=O)[O-])o2)C(=O)N1	?	3.98µM*	1.5µM*	-102.1%	25.1µM*	44.7µM*	7.08µM*	1.12µM*
CCOC(=O)CSCCOc1ccc(C=C2C(=O)NC(=O)NC2=O)cc1OC	31.4%	22.4µM*	8.44µM*	-84.7%	-18.9%	?	15.8µM*	?
O=C1NC(=O)C(=Cc2ccc(OCC(=O)N3CCOCC3)cc2)C(=O)N1	54.4%	?	26.7µM*	?	-11.4%	-4.3%	17.8µM*	?
O=C1NC(=O)N(c2ccccc2)C(=O)/C1=C\C=C\c1ccccc1	?	nt	1.19µM*	15.8µM*	-8.3%	-5.4%	12.6µM*	?
COc1ccc2[nH]cc(C(=O)CN(C)C)c2c1	23.9%	nt	-5.0%	nt	-21.1%	nt	nt	nt
O=c1[nH]c2ccccc2n1C1CCN(C(CCc2ccccc2)c2nnnn2C2CCCC2)CC1 (stereo not given)	nt	nt	-0.8%	nt	nt	nt	nt	nt
Cc1ccc(N2C(=O)NC(=O)/C(=C/c3ccoc3)C2=O)cc1	10µM*	nt	2.67µM*	25.1µM*	10µM*	7.94µM*	?	-28.9%
